Compounds with a hit are over-represented: about 4.8% of the library has one in this group of screens.
ssDAF12 agonist = activates DAF-12 receptor from parasite S. stercoralis; HEK293 ssDAF-12/GRIP1 lit1-tk-luc reporter, luminescence; % of 3 µM dafachronic acid response; activation, % at 6.8 µM; hit rate 1% among 370,000; AID 652126;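 active means activation above the mean over all tested compounds plus 3 SD, cut at about 0.9% in these data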;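 further: 0% = DMSO-only wells and 100% = 3 µM delta7-dafachronic acid wells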
DAX1 inh-1 = inhibitors of DAX1 repression of SF-1 activated StAR promoter | HEK293T StAR-luciferase reporter, SF-1/DAX-1 repression relief | inhibition, % at 6.8 µM | hit rate 1.1% among 370,000 | AID 652010;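 active means inhibition above the mean over all tested compounds plus 3 SD, cut at about 3.6% in these data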;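 further: 0% = DAX-1 cells with DMSO and 100% = cells lacking DAX-1 with DMSO; higher inhibition means more luminescence from relief of DAX-1 repression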
DAX1 inh-2 = inhibits human nuclear receptor DAX1. P51843. HEK293 Gal4-DAX1 luciferase reporter, luminescence. inhibition, % at 6.75 µM. hit rate 0.99% among 340,000. AID 504766;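 active means inhibition above the mean over all tested compounds plus 3 SD, cut at about 4.2% in these data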;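 further: 0% = DAX1-transfected cells with DMSO and 100% = empty-vector control cells with DMSO; inhibition shows as a rise in luminescence from relieved DAX1 repression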
Target sequence (P51843 207-470 limits assumed): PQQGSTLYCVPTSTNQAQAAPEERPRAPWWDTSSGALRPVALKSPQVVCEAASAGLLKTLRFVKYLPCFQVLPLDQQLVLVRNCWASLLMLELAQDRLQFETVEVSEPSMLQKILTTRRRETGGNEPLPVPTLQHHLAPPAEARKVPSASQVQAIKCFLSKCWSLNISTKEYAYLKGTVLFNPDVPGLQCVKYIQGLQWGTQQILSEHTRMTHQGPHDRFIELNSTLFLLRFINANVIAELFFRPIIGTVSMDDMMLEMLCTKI
hcDAF12 agonist = activators of H. contortus DAF-12 nuclear receptor; HEK293 hcDAF-12 lit1-tk-luc reporter, luminescence; 0% DMSO, 100% Δ7-dafachronic acid; activation, % at 6.8 µM; hit rate 1.4% among 370,000;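 active means activation above the mean of all tested compounds plus 3 SD, cut at about 5.5% in these data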;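 further: 100% = response to 3 µM Δ7-dafachronic acid high control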
SMARCA2 act = increases SMARCA2 function in MMTV reporter cells; AID 652017; activation, % at 9.1 µM; hit rate 1% among 370,000; MG213 cells, MMTV-luciferase reporter, dexamethasone, overnight; in the data active means activation above about 7.8%;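 further: 0% = vehicle wells and 100% = reference activator wells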
hgDAF12 agonist = activates the H. glycines DAF-12 receptor ligand-binding domain; hit rate 1.8% among 370,000; AID 687014; activation, % at 6.8 µM; HEK293 GAL4-hgDAF12 UAS-luciferase reporter, agonist luminescence; normalized to butyrate control;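 active means activation above a cutoff set at the mean of all screened compounds plus 3 SD, cut at about 10% in these data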;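 further: 0% = DMSO wells and 100% = sodium butyrate wells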
DAX1 conf = NR0B1 (human) inhibition, confirmation; shares compounds with DAX1 inh-1; HEK293T StAR-promoter luciferase reporter, SF-1/DAX-1 repression; inhibition, % at 6.8 µM; hit rate 87% among 2,400;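 active means inhibition above the average of every tested compound plus 3 SD, cut at about 3.8% in these data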;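 further: 0% = DAX-1 cells with DMSO and 100% = no DAX-1 control cells with DMSO; active compounds raise luminescence by relieving repression of the StAR reporter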
SF1 mutant ctr = counter-screen for DAX1 inhibitors: nonselective inhibitors with SF-1 AF2 mutant. shares compounds with DAX1 inh-1. HEK293 StAR-luciferase, luminescence. inhibition, % at 6.8 µM. hit rate 78% among 2,400. AID 652136;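 active means inhibition above the mean of all tested compounds plus 3 SD, cut at about 3% in these data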;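 further: 0% = DAX-1 transfected cells with DMSO and 100% = cells without DAX-1 with DMSO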
SMARCA2 act conf = SMARCA2 activation, confirmation screen. shares compounds with SMARCA2 act. MG213 cells, MMTV-luciferase with dexamethasone, luminescence, overnight; MG213 cells expressing E1A, Rb sequestered; DMSO wells 0%, reference activator 100%. activation, % at 9.1 µM. hit rate 30% among 3,500;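 active means activation above its plate's cutoff, the mean activation of tested wells plus 3 SD, cut at about 7.9% in these data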
VP16 Luc act = activates GAL4-VP16 luciferase, flagging SMARCA2 activator hits; shares compounds with SMARCA2 act; HEK293 GAL4-VP16 pG5luc reporter, luciferase luminescence; scaled: DMSO wells 0%, SAHA wells 100%; activation, % at 9.1 µM; hit rate 41% among 3,500; AID 686939;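 active means activation above the solvent-only control well mean plus 3 SD, averaged across control plates, cut at about 5.2% in these data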
LXRb hcDAF ctr = activates human LXR-beta, counter-screen for hcDAF-12 agonists; HEK293 Gal4-LXR tk-luc reporter, luminescence, 24 h; normalized: DMSO 0%, positive control 100%; 3,400 tested, under 10 active; activation, % at 6.8 µM; shares compounds with hcDAF12 agonist;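 active means mean percent activation of the reporter above a cutoff set as the average over tested compounds plus their standard deviation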
Target sequence (P55055 whole entry, looked up, the tested form may be a part): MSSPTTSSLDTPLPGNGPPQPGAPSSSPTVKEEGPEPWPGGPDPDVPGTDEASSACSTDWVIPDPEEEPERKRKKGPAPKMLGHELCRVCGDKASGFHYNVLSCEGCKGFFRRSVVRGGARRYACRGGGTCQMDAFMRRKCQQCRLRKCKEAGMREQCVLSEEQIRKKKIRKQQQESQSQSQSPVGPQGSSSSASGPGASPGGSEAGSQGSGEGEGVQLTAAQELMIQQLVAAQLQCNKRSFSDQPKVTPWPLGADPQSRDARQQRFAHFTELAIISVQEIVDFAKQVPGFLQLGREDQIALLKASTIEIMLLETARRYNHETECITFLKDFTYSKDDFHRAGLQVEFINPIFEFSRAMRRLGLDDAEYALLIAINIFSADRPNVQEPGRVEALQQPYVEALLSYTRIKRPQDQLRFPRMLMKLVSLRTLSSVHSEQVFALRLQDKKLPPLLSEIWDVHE
hcDAF12 conf = confirmation of H. contortus DAF-12 agonists | shares compounds with hcDAF12 agonist | HEK293 hcDAF-12 lit1-tk-luc reporter, luminescence; % of Δ7-dafachronic acid response | activation, % at 6.8 µM | hit rate 61% among 3,400;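 active means mean activation across triplicate tests above the threshold derived from the earlier primary screen, cut at about 5.5% in these data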;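 further: 0% = DMSO only wells and 100% = 3 µM Δ7-dafachronic acid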
hgDAF12 conf = hgDAF-12 agonism, confirmation assay; shares compounds with hgDAF12 agonist; HEK293 GAL4-hgDAF12 luciferase reporter, agonist mode; percent of butyrate response; activation, % at 6.8 µM; hit rate 80% among 3,300; AID 743050;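 active means mean activation over triplicate wells above the hit cutoff derived from the earlier primary screen, cut at about 11% in these data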;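 further: 0% = DMSO low control and 100% = 2 mM sodium butyrate high control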
LXRb DAF12 ctr = LXR-beta agonism as DAF-12 counter-screen. shares compounds with hgDAF12 agonist. HEK293 Gal4-LXR luciferase reporter, 24 h. activation, % at 6.8 µM. 3,300 tested, under 10 active;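 active means mean activation of the triplicate above a set limit carried over from the primary screen, none filed active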
The depositor's hits bear a star; · = no result shown.

SMILES | ssDAF12 agonist | DAX1 inh-1 | DAX1 inh-2 | hcDAF12 agonist | SMARCA2 act | hgDAF12 agonist | DAX1 conf | SF1 mutant ctr | hgDAF12 conf | LXRb DAF12 ctr | others
Cc1ccc(Nc2ncnc3nc[nH]c23)cc1Cl | 0 | 6.4* | 4 | 0 | 2 | 14* | 8.1* | 5.5* | 14* | 1
CSc1ccc(/C=C/c2ccc3cccc(O)c3n2)cc1 | 3.2* | 5.0* | 0 | 22* | 4 | 34* | 16* | 7.1* | · | · | LXRb hcDAF ctr=2;hcDAF12 conf=11*
Cc1ccc(C(=O)c2sc3nsc(C)c3c2N)cc1 | 1.1* | 5.0* | 1 | 7.2* | 5 | 13* | 14* | 5.4* | · | · | LXRb hcDAF ctr=2;hcDAF12 conf=8.7*
Cn1c(=NC(=O)COc2ccccc2)sc2ccccc21 | 0 | 4.7* | 4.7* | 7.9* | 6 | 13* | 7.5* | 5.1* | · | · | LXRb hcDAF ctr=0;hcDAF12 conf=3
O=C(NCc1ccc(Cl)cc1)C1CCCN(c2ncccn2)C1 (configuration not stated) | -1 | 1 | · | 1 | -5 | -2 | · | · | · | ·
Cc1ccccc1/C=N/NC(=O)c1cccnc1 | 0 | 0 | 1 | 0 | -1 | 3 | · | · | · | ·
O=C(/C=C/c1ccc(Cl)cc1)Nc1nccs1 | 1 | 11* | 0 | 8.6* | 2 | 24* | 18* | 10* | 20* | 1 | LXRb hcDAF ctr=2;hcDAF12 conf=7.7*
O=S1(=O)CC(N2CCCC2)CN1 (configuration not stated) | -2 | 0 | · | 0 | -3 | -2 | · | · | · | ·
CCOC(=O)c1ccc(NC(=O)CCn2nnc3ccccc32)cc1 | -1 | 0 | 0 | 1 | -2 | 4 | · | · | · | ·
Brc1ccc(OCc2cn3ccccc3n2)cc1 | 0 | 6.5* | 0 | 4 | 2 | 20* | 9.2* | 4.6* | 16* | 1
CCCCCn1nnnc1C1(C)CCCCC(=O)N1Cc1ccco1 (configuration not stated) | -1 | -1 | · | -2 | 1 | -1 | · | · | · | ·
Cc1ccc(NC(=O)Nc2ccc(Cl)c(Cl)c2)nc1 | -1 | 0 | -1 | 0 | -2 | 1 | · | · | · | ·
O=C(Nc1cccc(Br)c1)c1cc2ccccc2o1 | 0 | 5.1* | 4.3* | 9.1* | 0 | 26* | 12* | 7.0* | 21* | 1 | LXRb hcDAF ctr=1;hcDAF12 conf=5.9*
O=C(NC(=S)Nc1ccc(CN2CCOCC2)cc1)c1ccco1 | -1 | 1 | 1 | 2 | 6 | 5 | · | · | · | ·
CCn1cnc2cc(NCc3nc4ccccc4n3C)ccc21 | 1.1* | 5.9* | 0 | 15* | 1 | 18* | 10* | 4.8* | 13* | 1 | LXRb hcDAF ctr=1;hcDAF12 conf=7.5*
O=C(NN=C/C=C/c1ccco1)c1cc(-c2ccc(Cl)cc2)n[nH]1 | -1 | -3 | · | 0 | -3 | 1 | · | · | · | ·
O=C(COC(=O)/C=C/c1ccc(Cl)cc1)NC1CC1 | 1 | 0 | -1 | 2 | 1 | 2 | · | · | · | ·
O=C(Nc1nccs1)c1cncc(Br)c1 | 0 | 6.3* | 1 | 7.9* | -1 | 15* | 7.6* | 6.3* | 11* | 0 | LXRb hcDAF ctr=1;hcDAF12 conf=6.0*
COC(=O)[C@]12C[C@H](CC(=O)NCc3cccc4ccccc34)C(=O)N(Cc3ccco3)C1=C[C@H](C1CCCC1)O[C@@H]2C | -1 | 0 | · | 0 | -3 | 0 | · | · | · | ·
CC1(C)CC(=O)N(CC(=O)N2CCN(c3cccc(Cl)c3Cl)CC2)c2ccccc2S1(=O)=O | -1 | -1 | · | -4 | -5 | -2 | · | · | · | ·
O=C(O)c1ccc(/C=N/Nc2ccc(F)cc2F)cc1 | 2.5* | 12* | -1 | 9.8* | 11* | 21* | 20* | 5.5* | 21* | 1 | SMARCA2 act conf=6;VP16 Luc act=5
CN(C)c1ccc(-c2nnc(-c3cccs3)o2)cc1 | 1 | 5.8* | 4.4* | 5 | 3 | 20* | 15* | 5.9* | 17* | 1
C/C(=N\Nc1ccc(C(=O)O)cc1)c1ccc(Br)cc1 | 1 | 5.1* | -3 | 12* | 3 | 19* | 16* | 5.3* | · | · | LXRb hcDAF ctr=2;hcDAF12 conf=14*
O=S1(=O)CC2c3ccccc3CN2CN1Cc1ccccc1 (configuration not stated) | -1 | 0 | · | 2 | -1 | -2 | · | · | · | ·
CCOC(=O)c1cc(C(C)=O)c(=O)[nH]c1C | -1 | -1 | -1 | -1 | 0 | -2 | · | · | · | ·
Cc1ccc(C(=O)C(C)OC(=O)c2ccccc2[N+](=O)[O-])cc1 (configuration not stated) | 0 | 6.1* | 1 | 4 | 6 | 18* | 15* | 9.8* | 15* | 1
CCc1cccc(NC(=O)CC2Oc3ccccc3NC2=O)c1 (configuration not stated) | -1 | 0 | 1 | -1 | 0 | -5 | · | · | · | ·
O=C(NN=Cc1ccc2c(c1)CCN2)c1cccs1 | 1.5* | 6.7* | 5.6* | 9.8* | 1 | 22* | 17* | 7.0* | 26* | 1 | LXRb hcDAF ctr=2;hcDAF12 conf=5.6*
CC(=O)Nc1ccc(C(=O)N/N=C/c2cccnc2)cc1 | -1 | 0 | -1 | -1 | -4 | -1 | · | · | · | ·
C/C(=N\Nc1nccnc1Cl)c1ccc(Cl)c(Cl)c1 | 1 | 4.5* | 2 | 6.3* | 7 | 17* | 3 | 3 | 3 | 0
